Assay results as given in PubChem BioAssay AID2551 (National Center for Advancing Translational Sciences (NCATS), 2010).
Out of some 310,000 compounds screened, about 17,000 (5.5%) were called active. About 11% were inconclusive and are not listed. The call rests on the fitted dose curve; in most records, active means well fitted inhibition curve with a large enough effect; inconclusive means small, poorly fitted or top-dose-only effect, or effect the other way; inactive means no such curve, though single readings can be large or run the other way. The entries come from a sample that favours actives as a whole. A call without a number means that no potency is given here.

target: Nuclear receptor ROR-gamma (Mus musculus) (UniProt P51450); assay: qHTS for inhibitors of ROR gamma transcriptional activity; conditions: Drosophila S2 Gal4-RORgamma UAS-luciferase reporter, 20 h; series mostly up to 53.6 µM; further: nearly all actives have a fitted effect of over 60% in size
Text: NIH Molecular Libraries Probe Production Network [MLPCN] NIH Chemical Genomics Center [NCGC] MLPCN Grant: R03 DA026211-01 Assay Provider: Dan Littman, New York University Assay Overview: The retinoic acid-related orphan receptor (ROR) gamma is a transcription factor that has a central role in the differentiation of Th17 cells, a subset of T helper cells that secrete the inflammatory cytokines IL-17, IL-17F, and IL-22. Th17 cells have been implicated in graft versus host disease, autoimmune disease and asthma. ROR gamma is induced in naive T helper cells in the presence of TGF-beta combined with IL-6, IL-21, or IL-23, and thereafter directs the expression of the Th17 lineage cytokines. To study the mechanism of action of ROR gamma, an insect cell-based assay was screened. This Drosophila Schneider cell line was stably transfected with two vectors: a gene expressing a fusion of the Gal4 DNA binding domain and ROR gamma transactivation domain under the control of the metallothionine promoter and a Photinus luciferase reporter regulated by the Gal4 binding site enhancer, UAS. […] Small molecule inhibitors of ROR gamma activity are detected by a decrease in luciferase reporter activity.
Assay Protocol Summary: For screening, 600 cells in 4 uL/well were dispensed into white solid 1536-well plates (Grenier) using a solenoid-based dispenser. Following transfer of 23 nL compound or DMSO vehicle by a pin tool, the plates were incubated 1 hr at ambient temperature, and 1 uL/well copper sulfate (700 uM final concentration) was added. The plates were centrifuged 15 s at 1000 RPM and incubated 20 hr at ambient temperature. After addition of 1.5 uL Photinus luciferase detection reagent, the plates were incubated 10 min at ambient temperature and then read by an ViewLux (Perkin Elmer) to detect luminescence. Keywords: NIH Roadmap, MLPCN, MLI, MLSMR, qHTS, NCGC, qHTS, nuclear hormone receptor, retinoic acid-related orphan receptor, ROR gamma
Potency means the concentration at half of the fitted maximal effect.

Chain of Nuclear receptor ROR-gamma (Mus musculus) (P51450 whole entry, looked up, the tested form may be a part): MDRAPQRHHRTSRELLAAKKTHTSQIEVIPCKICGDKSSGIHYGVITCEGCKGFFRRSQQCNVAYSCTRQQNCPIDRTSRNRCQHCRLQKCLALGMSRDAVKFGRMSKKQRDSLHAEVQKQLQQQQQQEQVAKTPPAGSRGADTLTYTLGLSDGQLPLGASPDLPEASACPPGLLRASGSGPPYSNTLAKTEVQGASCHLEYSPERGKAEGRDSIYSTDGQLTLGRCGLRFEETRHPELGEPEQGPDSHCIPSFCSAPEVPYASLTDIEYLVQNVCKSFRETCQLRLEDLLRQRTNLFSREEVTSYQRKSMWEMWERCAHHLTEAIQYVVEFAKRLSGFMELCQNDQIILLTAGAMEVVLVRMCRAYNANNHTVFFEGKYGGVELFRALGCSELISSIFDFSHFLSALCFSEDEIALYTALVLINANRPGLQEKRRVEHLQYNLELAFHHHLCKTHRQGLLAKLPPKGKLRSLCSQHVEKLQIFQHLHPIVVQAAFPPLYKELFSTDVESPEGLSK

SMILES	Potency	activity change, negative = inhibition
CCOc1ccc(N(CC(=O)Nc2cccc(OC)c2)S(C)(=O)=O)cc1	inactive	–
Oc1ccc(Br)cc1/C=N/Nc1ccccn1	5.62 µM (active)	–
COc1ccccc1CNc1ncnc2ccc(-c3c(C)noc3C)cc12	5.01 µM (active)	–
CCOC(=O)c1ccc(NC(=O)C2CC(=O)Nc3nc4ccccc4n32)cc1 (centres undefined)	inactive	–
CN(Cc1nc2ccccc2c(=O)[nH]1)Cc1cc(=O)oc2ccc3ccccc3c12	inactive	–
COc1ccc(Cc2nc(-c3ccccn3)no2)cc1OC	inactive	–
COc1cccc(CNC(=O)C2CCCN(S(=O)(=O)N3CC(C)CC(C)C3)C2)c1 (centres undefined)	inactive	–
Cc1ccc(C(=O)O)cc1NC(=O)c1ccc(Cn2nc(C)c(Cl)c2C)o1	inactive	–
COc1ccc(/C=N/NC(=O)c2ccncc2)cc1CN1CCCc2ccccc21	11.2 µM (active)	–
O=C(O)c1cc([N+](=O)[O-])c(Nc2cccc3ccccc23)c([N+](=O)[O-])c1	inactive	–
CCOC(=O)CSc1nc2ccc(C)cc2n2cnnc12	inactive	–
Cc1nc2ccccc2nc1N/N=C/c1ccc(O)cc1O	11.2 µM (active)	–
O=C(NC(=S)Nc1ccc(Cl)cc1Cl)C1CC1	5.01 µM (active)	–
O=C(/C=C/c1ccccc1)Nc1nnc(SCC(=O)c2ccc3ccccc3c2)s1	inactive	–
COc1ccc(-c2[nH]ncc2/C=N/NC(=O)c2cc(Br)ccc2O)c(OC)c1	2.24 µM (active)	–
CC1CC(C)CN(c2ccc(S(=O)(=O)N3CCOCC3)cc2)C1 (centres undefined)	inactive	–
COc1ccc(CN2CCn3ncc(C(=O)Nc4ccc(Cl)cc4Cl)c3C2=O)cc1	inactive	–
COC(=O)c1ccc(NC(=O)CSc2nnc(C3CC3)n2C)cc1	inactive	–
NC(=O)c1cc2ccccc2o/c1=N/NC(=O)c1cccc(F)c1	inactive	–
Cc1cccnc1CCNC(=O)C1CCC(=O)N(Cc2cccc(F)c2)C1 (centres undefined)	inactive	–
Cn1c(C(=O)N2CCCC(C(=O)NCc3ccccc3)C2)cc2sccc21 (centres undefined)	inactive	–
S=C(NCCCc1ccccc1)Nc1ccc(Br)cc1	8.91 µM (active)	–
CC1(C)C2CCC1(C)C(OC(=O)CCn1ccnc1)C2 (centres undefined)	11.2 µM (active)	–

SMILES	Potency	activity change, negative = inhibition
O=C(CCS(=O)(=O)c1ccc2c(c1)NC(=O)CS2)NCc1ccccc1Cl	inactive	–
C/C(N)=C(/C#N)C(=O)COC(=O)C1=NN(c2ccccc2)C(=O)CC1	inactive	–
Cc1cc(C)nc(N/N=C/c2ccc([N+](=O)[O-])o2)n1	inactive	–
COc1ccc(NC(=O)/C(Cl)=C(/Cl)S(=O)Cc2ccc(C)cc2)cn1 (centres undefined)	inactive	–
O=C(NC(=S)Nc1ccc(Cl)c(C(=O)O)c1)c1cncc(Br)c1	inactive	–
Cc1cccc(OCC(=O)Nc2ccc(NC(=O)c3ccco3)c(C)c2)c1	inactive	–
O=C(Nc1ccc(NC(=O)c2ccco2)c(Cl)c1)c1cccc([N+](=O)[O-])c1	inactive	–
COc1ccc(-c2cn[nH]c2-c2ccc(OC)cc2)cc1	inactive	–
Cc1c(C)c(C)c2[nH]c(=S)[nH]c2c1C	2.82 µM (active)	–
COc1ccc(C(=O)NC(C)Cn2nc(C)cc2C)cc1OC1CCN(C(C)=O)CC1 (centres undefined)	inactive	–
CCOc1cccc(/C=C/c2ccc3ccccc3n2)c1OC(C)=O	3.98 µM (active)	–
CC1CC(C)CN(C(=O)CCNC(=O)Cn2cnc3ccccc3c2=O)C1 (centres undefined)	inactive	–
C=CC[n+]1c(-c2ccc(C)cc2)csc1NNC(=O)Nc1ccccc1	14.1 µM (active)	–
N#Cc1ccc(CSc2ncccn2)cc1	–	-36.2% [at 1.91 µM] (inactive)
COc1ccccc1NC(=O)C1=C(C)Nc2ncnn2C1c1ccc(C)o1 (centres undefined)	inactive	–
CC1=C(C(=O)OC2CCCCC2)C(c2ccccc2F)NC(=O)N1 (centres undefined)	inactive	–
COC(=O)c1ccccc1NC(=O)C1CCN(C(=O)N2CCOc3ccccc32)CC1	inactive	–
CCOc1ccccc1Nc1ccc2nonc2c1[N+](=O)[O-]	inactive	–
C/C(=C\C(=O)c1ccc(Br)cc1)N1CCCCC1	inactive	–
CC(Sc1nnc2c(n1)C1CCC2(C)C1(C)C)C(=O)Nc1ccccc1 (centres undefined)	inactive	–
O=c1c2ccccc2nc2n1C1(CCCCC1)Cc1ccccc1-2	inactive	–
CC(=O)N1CCN(CC(c2ccccc2)c2ccccc2)CC1	inactive	–
Cc1ccc(F)cc1NC(=O)c1ccc2c(c1)OCO2	inactive	–

SMILES	Potency	activity change, negative = inhibition
Cc1ccc(NC(=O)NNC(=O)c2sccc2-n2cccc2)cc1	inactive	–
Clc1ccc(-c2ncc3ccccn23)c(Cl)c1	inactive	–
Cc1ccc(C(=O)N/C(=C\c2cn(C)c3ccccc23)C(=O)N2CCN(C)CC2)cc1	inactive	–
CCN(C(=O)c1cc([N+](=O)[O-])ccc1NCc1cccnc1)c1ccccc1	–	11.5% [at 1.91 µM] (inactive)
COC(=O)CN1C(=O)[C@H]2[C@@H](C3CC3)N3C(=O)CN(Cc4ccc(-c5ccccc5)cc4)C(=O)[C@@]3(Cc3ccccc3)[C@H]2C1=O	inactive	–
O=C(Nc1cc(-c2nc3ncccc3o2)ccc1Cl)c1ccco1	inactive	–
COc1cccc(NC(=O)C(=O)c2cn(CC(=O)N3CCOCC3)c3ccccc23)c1	inactive	–
O=C(c1cnc(Cl)c(Cl)c1)N1CCN(S(=O)(=O)c2ccc(F)cc2)CC1	inactive	–
Cc1nc(NC(=O)c2ccc3c(c2)OCCO3)ccc1Br	inactive	–
CC(NC(=O)c1cc2cc(Cl)ccc2oc1=N)c1ccccc1 (centres undefined)	inactive	–
CCOC(=O)CNC(=O)/C(=C\c1ccc(F)cc1)NC(=O)c1ccccc1	inactive	–
O=[N+]([O-])c1ccc(N2CCSCC2)cc1O	inactive	–
CCCC(=O)Nc1cccc(NC(=S)NC(=O)C(C)Oc2ccc(Cl)cc2Cl)c1 (centres undefined)	6.31 µM (active)	–
CC(=O)c1cc(CN2CCC(n3nccc3NC(=O)c3ccccc3Cl)CC2)cs1	inactive	–
Cc1ccc(NC(=S)NC2CCCC2)cc1	3.55 µM (active)	–
CCC(=O)NC(=S)Nc1ccc(NC(=O)c2ccco2)c(Cl)c1	2.51 µM (active)	–
CCc1nnc(NC(=O)c2nc3nccc(C)n3n2)s1	inactive	–
COc1ccccc1NC(=O)CCSc1nnc(-c2ccc(O)cc2)o1	14.1 µM (active)	–
COc1cccc2cc(C(=O)NCc3ccc(C)cc3)c(=N)oc12	inactive	–
N#C/C(=C(/O)COC(=O)COc1ccc(Cl)cc1)c1nc2ccccc2[nH]1	8.91 µM (active)	–
Cc1nnc(NC(=O)CSc2nccn2-c2cccc(C)c2C)s1	10 µM (active)	–
CCOC(=O)N1CCN(CC(=O)c2c(C)[nH]c3ccccc23)CC1	inactive	–
COc1cccc(NC(=O)c2ccc(S(=O)(=O)N(C)C)cc2)c1	inactive	–
